# Screening data (PubChem BioAssay)
# FXN GAA850 act: increases GAA850 frataxin promoter reporter activity; HEK293 lucGAA850 FXN promoter luciferase reporter, 24 h; percent of 10 µM SAHA response; activation, % at 6 µM; 0.56% of 360,000 active;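 active = activation above the average of all compounds screened plus 3 SD, cutoff fixed separately per campaign, cut at about 7.5% in these data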;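 note: 0% = DMSO wells and 100% = 10 µM SAHA wells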
# FAS TE block: FAS thioesterase (human) inhibition | recombinant FAS-TE, OMFH fluorogenic substrate, fluorescence endpoint | inhibition, % at 15 µM | 0.67% of 360,000 active | P49327;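 active = compounds whose normalised, plate-corrected inhibition of enzyme fluorescence in the single-dose primary screen is 50% or more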;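 note: 0% = DMSO with enzyme and 100% = substrate without enzyme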
# proKLK7 act: activates the human kallikrein-7 zymogen; P49862; purified proKLK7, EDANS-DABCYL substrate fluorescence; 100% is mature enzyme control, 0% vehicle; activation, % at 7 µM; 0.9% of 370,000 active; AID 652039;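 active = activation above the mean of all tested compounds plus 3 SD, computed per campaign excluding outliers beyond control limits, cut at about 13% in these data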
# SMARCA2 act: SMARCA2 function activation, primary screen; MG213 cells, MMTV-luciferase reporter, dexamethasone, overnight; activation, % at 9.1 µM; 1% of 370,000 active; AID 652017; in the data active = activation above about 7.8%;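 note: 0% = vehicle wells and 100% = reference activator wells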
# KLK7 act conf: proKLK7 activation, confirmation. shares compounds with proKLK7 act. purified proKLK7, EDANS-DABCYL substrate fluorescence; scaled: vehicle 0, mature enzyme 100. activation, % at 7 µM. 68% of 3,200 active. AID 686949;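 active = activation, as change over the incubation, above the mean of all tested compounds plus 3 SD, cut at about 13% in these data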
# EDANS interfere: counter-screen for kallikrein-7 activators: EDANS-DABCYL optical interference. shares compounds with proKLK7 act. EDANS-DABCYL substrate fluorescence interference, no enzyme, 4 h; solvent 0%, active enzyme control 100%. activation, % at 7 µM. 80% of 3,200 active. AID 686952;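 active = activation above the all-compound mean plus 3 SD, ignoring values outside control-based bounds, cut at about 4.8% in these data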;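 note: value is the 4 h activation minus the activation read at time zero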
# EDANS interf: EDANS fluorescence interference in dose response, no enzyme | shares compounds with proKLK7 act | EDANS-DABCYL peptide fluorescence interference | EC50, µM | 20% of 250 active | AID 720493;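 active = compounds that raise the fluorescence signal in this interference counterscreen, with EC50 at or below 10 µM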;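 note: intact quenched peptide substrate alone read at 355 nm excitation and 520 nm emission; signal is fluorescence gain from T0 to T4 after four hours at room temperature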
# * marks the source's active call; other numbers are inactive results; i = inactive; . = no result shown; ! = a repeat was not active. Sampled rows, rich in hits. Any-hit rate of the full collection: about 2.9%.
SMILES,FXN GAA850 act,FAS TE block,proKLK7 act,SMARCA2 act,KLK7 act conf,EDANS interfere,others
O=C(CNC(=O)OCc1ccccc1)Oc1ccc2ccc(=O)oc2c1,2,-2,56*,-1,183*,261*,
Cc1nc2nc(CCNS(=O)(=O)c3ccc(Cl)cc3)cn2nc1C,0,-4,24*,2,75*,75*,
O=C(CCC1CCN(C(=O)C2CC=CCC2)CC1)Nc1ccccc1 (centres undefined),0,-3,-1,-5,.,.,
CC(=O)Oc1ccc2cc(-c3nc4ccccc4n3C)c(=O)oc2c1,4,-6,39*,2,76*,80*,
Cc1cc(C)c(C#N)c(SCC(=O)Nc2nonc2N)n1,3,3,40*,1,74*,72*,
CCc1c(C)c2cc(Cl)c(O)c(CN(CC)CC)c2oc1=O,2,-1,53*,-1,73*,83*,
Cc1cc(C)c2c(N)c(C(=O)NN)sc2n1,0,-3,-1,-2,.,.,
CCOc1ccccc1C(=O)N/N=C/c1coc2ccc(C)cc2c1=O,-2,2,24*,0,58*,54*,
COc1cccc(CNC(=O)CN2C(=O)NC(c3ccccc3)(c3ccccc3)C2=O)c1,-1,5,0,-3,.,.,
CCC(NC(=O)Cc1c(C)c2c(cc(C)c3c(C)c(C)oc32)oc1=O)C(=O)O (centres undefined),0,2,23*,-3,16*,1,EDANS interf=>70
CCOCCCn1c(=NC(=O)c2cccs2)c(C#N)cc2c(=O)n3ccccc3nc21,2,28,53*,-1,-432,-326,
CCCc1nn2c(-c3ccccc3)nnc2o1,-1,-10,0,3,.,.,
CN(C)c1ccc(/C=N\NC(=O)c2ccc(Cn3cc(Cl)cn3)cc2)cc1,0,-8,3,1,.,.,
CC(C)=Nc1ccccc1C1COC(=O)C1=N (centres undefined),1,-11,11,-2,.,.,
Cc1ccccc1NC(=O)COC(=O)COc1ccc2ccc(=O)oc2c1,0,-3,14*,-4,16*,-2,EDANS interf=i
CCOC(=O)c1c(C)[nH]c(C(=O)CN2C(=O)C(=O)N(CC(C)C)C2=O)c1C,1,-1,0,-1,.,.,
COc1ccc([C@@H](OC)[C@@]2(Cc3ccc(O)cc3)N=C(N)N(C)C2=O)cc1,-2,-9,-1,1,.,.,
C/C(=N/OC(=O)c1cccc(Cl)c1)c1nccs1,0,-1,0,-3,.,.,
COc1cccc(C2NC(=O)NC(C)=C2C(=O)OCC2CCCO2)c1 (centres undefined),-1,-2,0,-1,.,.,
O=C(Nc1cc(-c2ccccc2)[nH]n1)c1ccccc1,1,0,0,-1,.,.,
O=C(OCC(=O)N1CCC(Cc2ccccc2)CC1)c1ccccc1NCCO,2,9,-10,0,.,.,
CCN(CC(=O)NCc1ccc(F)cc1)C(=O)/C=C/c1cc(OC)ccc1OC,1,-2,69*,0,60*,66*,
CCc1ccc(OC(=O)CN2C(=O)c3ccccc3C2=O)cc1,1,0,0,-1,.,.,
C[C@@]12C(=O)N(Cc3ccccc3)CC(=O)N1[C@H]1c3cc(Cl)ccc3OC[C@@H]1[C@@H]2c1ccccc1,4,26,0,0,.,.,
Cn1cnc(S(=O)(=O)N2CCN(c3ccccc3)CC2)c1,-2,-6,0,-1,.,.,
SMILES,FXN GAA850 act,FAS TE block,proKLK7 act,SMARCA2 act,KLK7 act conf,EDANS interfere,others
CCC1=C(CC2NCCc3ccccc32)CC2c3cc(OC)c(OC)cc3CCN2C1 (centres undefined),-13,-4,19*,-6,2,2,
O=C1Nc2ccc(S(=O)(=O)NCCCO)c3cccc1c23,-3,-2,64*,-3,83*,86*,
COc1ccc(-c2ccc(C3C(C#N)=C(N)Oc4n[nH]c(C)c43)o2)cc1 (centres undefined),3,-30,14*,2,9,9.0*,
COc1cccc(CNC(=S)Nc2ccc3c(c2)c(=O)n(C)n3C)c1,2,-6,25*,2,11,13*,
COc1ccc2cc3cc(C(=O)NCc4ccco4)oc3nc2c1,1,-4,49*,-1,-43,-26,
O=[N+]([O-])c1ccc(CSc2ccc(S(=O)(=O)N3CCCCC3)cn2)cc1,0,43,-1,-1,.,.,
CCCCc1cc(=O)oc2c(CN(C)C)c(O)c(Cl)cc12,0,-9,67*,-2,65*,86*,
CCN1C=C(C(=O)OC)C(c2cccc(OC)c2OC)C(C(=O)OC)=C1,-2,-5,45*,1,76*,74*,
CCc1cc2c(-c3ccccc3)cc(=O)oc2c(CN2CCOCC2)c1O,0,8,0,-6,.,.,
N=C1/C(=C/c2cccn2Cc2ccc(F)cc2)C(=O)N=C2SC=CN12,-2,5,28*,-3,10,5.6*,
Cc1ccsc1C1Nc2ccccc2C(=O)N1O (centres undefined),0,-4,0,0,.,.,
CC(C)OC(=O)N(C)C[C@H]1OCc2cnnn2CCCC(=O)N([C@H](C)CO)C[C@@H]1C,1,-10,0,-4,.,.,
O=C1NCC(COCc2ccco2)O1 (centres undefined),2,-9,0,-4,.,.,
COc1ccc(-c2ccc3nnc(SCC(=O)NCC4CCCO4)n3n2)cc1 (centres undefined),1,-3,22*,-1,31*,18*,EDANS interf=>70
N#Cc1c(C(F)(F)F)cc(-c2ccc(F)cc2)[nH]c1=O,3,-5,8,0,.,.,
CCOCCCn1c(=NC(=O)c2cccnc2)c(C(=O)OCC)cc2c(=O)n3ccccc3nc21,0,32,29*,2,3,4.5*!,
O=C(O)c1cc(-c2ccc(-c3ccc(F)cc3)o2)nc2ccccc12,4,0,33*,5,65*,76*,
COc1ccc(OC)c(/C=N/NC2=NS(=O)(=O)c3ccccc32)c1,0,-3,51*,2,52*,46*,
CCN1CC=C2C(C#N)=C(N)C(C#N)(C#N)C(CCc3ccccc3)C2C1 (centres undefined),1,-14,30*,2,15*,16*,
CCc1cc2c(=O)c(-c3nc4ccccc4n3C)c(C)oc2c(CN(CC)CC)c1O,-5,-2,16*,1,11,11*,
